Assay [1] deals with HB3. The assay is described as follows: qHTS profiling for inhibitors of Plasmodium falciparum proliferation (AID 504749). The settings on record: P. falciparum in erythrocytes, SYBR Green DNA, 72 h; series mostly up to 28.7 µM. Summed up:
(§1)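 SYBR Green fluorescence of parasite DNA, read after lysis and overnight dark incubation, measured growth over 72 h in erythrocyte culture at 0.3% parasitemia and 2.5% hematocrit. Data normalised to DMSO and 0.29 uM artemisinin, with plate-drift correction.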
For orientation: In qHTS, concentration-response curves come from the screen itself.

In assay [2] the test system is ICS. The assay is described as above. The settings on record: P. falciparum in erythrocytes, SYBR Green DNA, 72 h; series mostly up to 28.7 µM. In short, it runs like this:
as §1

The test system of assay [3] is JCK. The assay is described as above. Conditions: P. falciparum in erythrocytes, SYBR Green DNA, 72 h; series mostly up to 28.7 µM. In short, it runs like this:
as §1

The test system of assay [4] is N140. The assay is described as above. The settings on record: P. falciparum in erythrocytes, SYBR Green DNA, 72 h; series mostly up to 28.7 µM. In short, it runs like this:
as §1

For assay [5], the system named is P93_24. Described as above. Conditions: P. falciparum in erythrocytes, SYBR Green DNA, 72 h; series mostly up to 28.7 µM. In short, it runs like this: as §1
The test system of assay [6] is P94_40. Described as above. The settings on record: P. falciparum in erythrocytes, SYBR Green DNA, 72 h; series mostly up to 28.7 µM. Summed up: as §1
Assay [7] has as its system PAD. Described as above. The settings on record: P. falciparum in erythrocytes, SYBR Green DNA, 72 h; series mostly up to 28.7 µM. Summed up:
as §1

The subject of assay [8] is PC15. The description is as above. Conditions: P. falciparum in erythrocytes, SYBR Green DNA, 72 h; series mostly up to 28.7 µM. In short, it runs like this:
as §1

Assay [9] deals with PC26. The description is as above. The settings on record: P. falciparum in erythrocytes, SYBR Green DNA, 72 h; series mostly up to 28.7 µM. In short, it runs like this: as §1
Assay [10] has as its system PC49. The description is as above. Conditions: P. falciparum in erythrocytes, SYBR Green DNA, 72 h; series mostly up to 28.7 µM. In short, it runs like this:
as §1

Assay [11] relates to SC27B. The assay is described as above. The settings on record: P. falciparum in erythrocytes, SYBR Green DNA, 72 h; series mostly up to 28.7 µM. Summed up: as §1
Assay [12] concerns TAB109. Described as above. Conditions: P. falciparum in erythrocytes, SYBR Green DNA, 72 h; series mostly up to 28.7 µM. Summed up: as §1
Assay [13] has as its system TAB113. The assay is described as above. Conditions: P. falciparum in erythrocytes, SYBR Green DNA, 72 h; series mostly up to 28.7 µM. Summed up:
as §1

The subject of assay [14] is TAB165. The assay is described as above. Conditions: P. falciparum in erythrocytes, SYBR Green DNA, 72 h; series mostly up to 28.7 µM. Summed up: as §1
In assay [15] the test system is W2. Described as above. Conditions: P. falciparum in erythrocytes, SYBR Green DNA, 72 h; series mostly up to 28.7 µM. In short, it runs like this: as §1
The test system of assay [16] is CRL-7250. Nature of the assay: Cytotoxic Profiling of Annotated Libraries Using Quantitative High-Throughput Screening (AID 1296008). On max response: on the % scale 0 is the no-effect control and ±100 the full control effect. Conditions: Five cell lines viability, CellTiter-Glo ATP luminescence, 48-72 h; max response: hits give low values. Summed up:
(§2)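 Cytotoxicity was measured as CellTiter-Glo ATP luminescence, read after 10 min at room temperature. Compound treatment of the cells lasted 48 or 72 hr at 37 degrees Celsius in a qHTS format.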
For orientation: Cellular ATP, detected with luciferase, serves as a proxy for viable cell number.

Assay [17] concerns HaCat. The description is as above. The settings on record: Five cell lines viability, CellTiter-Glo ATP luminescence, 48-72 h; max response: hits give low values. In short, it runs like this:
as §2

Assay [18] deals with KB-3-1. The description is as above. Conditions: Five cell lines viability, CellTiter-Glo ATP luminescence, 48-72 h; max response: hits give low values. Summed up: as §2
Assay [19] concerns NIH3T3. The assay is described as above. The settings on record: Five cell lines viability, CellTiter-Glo ATP luminescence, 48-72 h; max response: hits give low values. Summed up:
as §2

For assay [20], the system named is HEK293. The description is as above. Conditions: Five cell lines viability, CellTiter-Glo ATP luminescence, 48-72 h; max response: hits give low values. Summed up:
as §2

“And” between values parts separate entries of the source, which are not always exact repeats. Equal entries are not always repeated. Results filed as inconclusive are left out. Unmarked numbers belong to inactive results. The source made the active and inactive calls. The call rests on the fitted dose curve; in most records, active means well fitted inhibition curve with a large enough effect; inconclusive means small, poorly fitted or top-dose-only effect; inactive means flat fitted curve, though single readings scatter.
Further: nearly all actives have a fitted effect of over 60% in size.
Potency means the concentration at half of the fitted maximal effect.

For `C[C@@H](O)[C@H]1C(=O)N2C(C(=O)O)=C(S[C@@H]3CN[C@H](CNS(N)(=O)=O)C3)[C@H](C)[C@H]12`, the Potency entry in assay [1], in assay [2], in assay [3], in assay [4], in [5] and in [6] was “inactive” throughout. For the same compound, the Potency entry in assay [7], in [8], in assay [9], in assay [10], in [11] and in assay [12] was “inactive” each time. Further, the Potency result in assay [13], in assay [14] and in [15] was “inactive” throughout. Also, the max response in [16] was -1.21%; in [18], 7.85%; in assay [19], 3.07%. The call in assay [17] was inactive.

Take `CCc1cc(Cl)c(OC)c(C(=O)NC[C@@H]2CCCN2CC)c1O`: the max response is 3.41% in [16]; -11.4% and -0.677% and -21.5% in assay [18]; 4.04% in assay [19]. The result in [17] was inactive.

For `C[C@H]1[C@H]2CC[C@H]3[C@@H]4CC=C5C[C@@H](N(C)C)CC[C@]5(C)[C@H]4CC[C@]23CN1C`, the max response in [16] was -17.6%; in assay [18], 3.38%; in [19], 0.439%. For the same compound, the outcome in assay [17] was inactive.

In the case of `CCN(CC)CCOC(=O)C(Cc1cccc2ccccc12)CC1CCCO1` (stereo not drawn), the max response in [16] was -0.146%; in [18], 13.9%; in assay [19] it was 3.27%. Besides, in assay [17], the result was inactive.

For the compound `CCCCCCCC/C=C\CCCCCCCCN`, the Potency entry in assay [1], in assay [2], in assay [3], in assay [4], in [5] and in assay [6] was “inactive” each time. Moreover, the Potency entry in assay [7], in assay [8], in [9], in assay [10], in assay [11] and in assay [12] was “inactive” throughout. The Potency result in assay [13], in [14] and in assay [15] was “inactive” throughout. The compound was called inactive in assay [16]. The max response in [20] was -3.13%; in [19], -3%.

Consider `CC(C)CCCC(C)N` (stereo not drawn), for which the Potency result in assay [1], in [2], in assay [3], in [4], in assay [5] and in [6] was “inactive” throughout. For the same compound, the Potency result in [7], in assay [8], in assay [9], in assay [10], in assay [11] and in assay [12] was “inactive” each time. The Potency entry in [13], in assay [14] and in [15] was “inactive” in each case. Further, the Potency in assay [16] is 33.5 µM (active). The max response was -0.769% in [17] and 22% in assay [18]. In assay [19], the compound was classed as inactive.

Take `CCN(CC)CCNc1ccc(CO)c2sc3ccccc3c(=O)c12`: the Potency in assay [1] is 8.91 µM (active); in assay [2], 2 µM (active); in assay [3] it was 11.2 µM (active); in assay [4], 0.708 µM (active); in [5] it was 0.891 µM (active); in assay [6], 1.58 µM (active). In addition, the Potency in assay [7] is 1 µM (active); in assay [8], 3.16 µM (active); in [9], 7.57 µM (active); in assay [11], 1.12 µM (active); in [12], 1.58 µM (active); in assay [13] it was 1.12 µM (active). In addition, the Potency in [14] is 0.794 µM (active); in [15], 0.675 µM (active); in assay [16], 18.8 µM (active); in [20] it was 7.5 µM (active); in [19] it was 23.7 µM (active).

For the compound `COc1ccc(-c2cc(C(F)F)nn2-c2ccc(S(N)(=O)=O)cc2)cc1F`, the Potency result in assay [1], in assay [2], in [3], in assay [4], in assay [5] and in [6] was “inactive” throughout. Besides, the Potency result in [7], in [8], in [9], in assay [10], in assay [11] and in assay [12] was “inactive” each time. In addition, the Potency result in assay [13], in assay [14] and in assay [15] was “inactive” throughout. For the same compound, the max response in [16] was 2.74%; in assay [17], -0.189%; in [18] it was 15.2%; in assay [19], 1.89%.

For the compound `CCCCOC(=O)CC(CC(=O)OCCCC)(OC(C)=O)C(=O)OCCCC`, the max response in assay [16] is -18.3%; in assay [18], 0.604%; in assay [19], -2.35%. For the same compound, the result in assay [17] was inactive.

As to `c1ccc(-c2nc[nH]c2-c2ccccc2)cc1`, the Potency entry in assay [1], in assay [2], in assay [3], in [4], in [5] and in [6] was “inactive” throughout. Moreover, the Potency result in [7], in assay [8], in [9], in assay [10], in [11] and in [12] was “inactive” in each case. Also, the Potency entry in assay [13], in assay [14] and in assay [15] was “inactive” each time. The max response was -18.7% in assay [16], -29.5% in assay [17], 23.6% in [18] and -7.14% in [19].

Regarding `O=C1OC(CN2CCOCC2)CN1/N=C/c1ccc([N+](=O)[O-])o1` (stereo not drawn), in assay [16], the outcome was inactive. The results for the max response in assay [17], in assay [18] and in assay [19] were 2.11%, 2.54% and -5.18%, respectively.

For the compound `CCCCNc1ccc(C(=O)OCCOCCOCCOCCOCCOCCOCCOCCOCCOC)cc1`, the Potency result in assay [1], in [2], in assay [3], in assay [4], in [5] and in assay [6] was “inactive” each time. For the same compound, the Potency result in assay [7], in assay [8], in [9], in [10], in assay [11] and in [12] was “inactive” throughout. Besides, the Potency result in assay [13] and in assay [15] was “inactive” in each case. Besides, the max response in assay [16] is -14.1%; in assay [17] it was 0.553%; in assay [18] it was -13.9%; in assay [19], -8.1%.

For `COc1ccc(S(=O)(=O)N2c3ccc(Cl)cc3[C@@](O)(c3ccccc3Cl)[C@H]2C(=O)N2CCC[C@@H]2C(N)=O)cc1OC`, the max response in assay [16] is -16.1%; in [17], -3.91%; in assay [18], -5.62%; in assay [19] it was 1.04%.

In the case of `NC(N)=NN=C(/C=C/c1ccc([N+](=O)[O-])o1)/C=C/c1ccc([N+](=O)[O-])o1`, the Potency in assay [1] was 2.24 µM (active); in assay [2], 2 µM (active); in [4] it was 10 µM (active); in assay [5], 12.6 µM (active); in assay [7], 10 µM (active); in assay [10] it was 11.2 µM (active). The Potency is 7.08 µM (active) in assay [12]; 7.94 µM (active) in assay [14]; 2.39 µM (active) in assay [15]; 5.96 µM (active) in assay [16]; 4.73 µM (active) in [20]; 6.68 µM (active) in assay [19].

Consider `O=C(Nc1ccccc1)OCC(CN1CCCCC1)OC(=O)Nc1ccccc1` (stereo not drawn), for which the figures for the max response in [16], in [18] and in [19] were -24%, -1.56% and -10.2%, respectively. Also, the compound was called inactive in assay [17].

On to `C#C[C@]1(O)CC[C@H]2[C@@H]3CCC4=CC(=O)CC[C@@H]4[C@H]3CC[C@@]21CC`, for which the Potency result in [3], in assay [4], in [5], in [6], in [7] and in assay [8] was “inactive” each time. Besides, the Potency entry in [9], in assay [10], in assay [11], in assay [12], in assay [13] and in assay [14] was “inactive” in each case. In addition, the max response in [16] was -4.9%; in [20], -17.9%; in assay [19], -3.66%.

Turning to `CO[C@H]1C=CO[C@@]2(C)Oc3c(C)c(O)c4c(O)c(c(/C=N/N5CCN(C)CC5)c(O)c4c3C2=O)NC(=O)/C(C)=C\C=C[C@H](C)[C@H](O)[C@@H](C)[C@@H](O)[C@@H](C)[C@H](OC(C)=O)[C@@H]1C`, the max response is 1.9% in [16], -21.6% in assay [17], -19.7% in assay [18] and -0.808% in assay [19].

The values above are taken from PubChem BioAssay (NCATS).
